Source: PubChem (National Center for Advancing Translational Sciences (NCATS))
Six1-Eya2 inh – Six1/Eya2 interaction inhibition. AlphaScreen GST-Six1/His-Eya2 binding, biochemical; hits give low values. activity change, % (test concentration not listed). 360,000 compounds, 0.56% hits. AID 651725; in the data active = activity change below about -65%; inconclusive = mostly about -30% to -63%; also: % is scaled to controls: 0 for no effect and ±100 for the full control effect
Target sequence (O00167 whole entry, looked up): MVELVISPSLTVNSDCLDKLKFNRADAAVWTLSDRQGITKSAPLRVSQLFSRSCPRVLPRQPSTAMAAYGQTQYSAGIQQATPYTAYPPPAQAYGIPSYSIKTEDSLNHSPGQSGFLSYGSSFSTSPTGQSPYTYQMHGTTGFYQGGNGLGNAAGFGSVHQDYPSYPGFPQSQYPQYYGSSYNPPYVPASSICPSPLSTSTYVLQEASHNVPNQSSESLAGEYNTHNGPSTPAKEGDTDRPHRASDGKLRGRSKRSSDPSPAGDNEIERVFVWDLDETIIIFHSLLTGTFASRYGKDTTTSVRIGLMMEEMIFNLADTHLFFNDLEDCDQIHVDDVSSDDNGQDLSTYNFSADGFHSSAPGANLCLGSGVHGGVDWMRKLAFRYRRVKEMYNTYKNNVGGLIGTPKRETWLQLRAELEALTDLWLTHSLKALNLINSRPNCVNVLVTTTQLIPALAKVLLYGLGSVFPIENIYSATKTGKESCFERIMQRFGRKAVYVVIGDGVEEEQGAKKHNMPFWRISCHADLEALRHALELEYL
Target sequence (Q15475 whole entry, looked up): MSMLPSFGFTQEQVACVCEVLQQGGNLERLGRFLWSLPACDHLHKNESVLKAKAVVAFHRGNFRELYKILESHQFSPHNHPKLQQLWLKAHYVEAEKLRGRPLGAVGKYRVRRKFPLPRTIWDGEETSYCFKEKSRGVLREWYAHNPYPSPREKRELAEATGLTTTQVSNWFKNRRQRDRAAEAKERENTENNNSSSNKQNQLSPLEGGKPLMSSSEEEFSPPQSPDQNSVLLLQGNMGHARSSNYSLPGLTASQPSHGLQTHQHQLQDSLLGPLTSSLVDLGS
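Six1/Eya2 binding was read as AlphaScreen signal after compounds were pinned into GST-Six1 plus His-tagged Eya2 (5X stock 250/500 nM) in pH 8.0 Tris/NaCl/TCEP buffer, beads added, then incubated 1 h, 37 C, dark.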
CtBP-E1A inh – blocks the CtBP interaction with E1A | AlphaScreen GST-E1A/His-CtBP binding, 1536-well; hits give low values | activity change, % (no concentration beside the values) | 340,000 compounds, 0.49% hits; in the data active = activity change below about -65%; inconclusive = mostly about -30% to -63%; also: % is scaled to controls: 0 for no effect and ±100 for the full control effect
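In 5 uL wells, 23 nL compound meets equimolar GST-E1A and His-CtBP (5X stock 125 nM each) for 2 h, 37 °C. Beads (5X, 50 ug/mL) then 1 h, 37 °C, dark.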
HP1b chromo inh – inhibitors of HP1-beta chromodomain binding to methylated histone tails; AlphaScreen HP1-beta / biotin-H3K9me3 peptide binding; Potency, µM (highest dose often 114 µM), for inactives: at the top dose activity change, negative = inhibition, actives largely listed as inhibitors; 390,000 compounds, 0.56% hits; also: potency is read from the fitted curve at half-maximal effect; nearly all actives have a fitted effect of over 70% in size
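HP1-beta protein (50 nM final) preincubated 30 min at room temperature with biotinylated H3(1-18)K9me3 peptide (50 nM) in PBS pH 7.4, 0.01% Tween-20, then compound added for 30 min. AlphaScreen streptavidin donor/nickel chelate acceptor beads (10 ug/mL final), 30 min dark, luminescence read.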
G9a block – inhibitors of human histone lysine methyltransferase G9a. G9a H3K9 monomethylation, AlphaScreen, 2 h. Potency, µM (top dose mostly 102 µM), inactives show top-dose activity, negative = inhibition, most hits filed as inhibitors. 350,000 compounds, 8.8% hits; also: potency is read from the fitted curve at half-maximal effect; % is scaled to controls: 0 for no effect and ±100 for the full control effect; nearly all actives have a fitted effect of over 75% in size
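Compounds were preincubated with 20 nM G9a for 15 min, after which biotinylated H3K9 peptide (500 nM) and SAM (20 uM) started a 2 h room-temperature reaction. Monomethylated product was quantified by antibody-based AlphaScreen chemiluminescence.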
JMJD2A Tudor – blocks the human JMJD2A Tudor domain. 390,000 compounds, 4.4% hits. Potency, µM (doses to about 114 µM), for inactives: top-dose activity change, negative = inhibition, hits mostly inhibitors. AlphaScreen JMJD2A-Tudor / H3K4me3 peptide binding. AID 504339. O75164; also: potency is read from the fitted curve at half-maximal effect; % is scaled to controls: 0 for no effect and ±100 for the full control effect; nearly all actives have a fitted effect of over 50% in size
BAZ2B inh – inhibitors of human BAZ2B bromodomain; AlphaScreen BAZ2B-H3K14Ac peptide displacement; 360,000 compounds, 4.4% hits; Potency, µM (doses to about 114 µM), for inactives: at the highest dose activity change, negative = inhibition, actives largely listed as inhibitors; AID 504333; also: potency is read from the fitted curve at half-maximal effect; % is scaled to controls: 0 for no effect and ±100 for the full control effect; nearly all actives have a fitted effect of over 60% in size
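Inhibition is scored as reduced AlphaScreen emission. The BAZ2B/b-H3(5-23)K14Ac complex (50 nM each) in PBS pH 7.4, 0.01% Tween-20 meets compound (up to 110 uM) for 30 min at RT before bead addition.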
Active calls of the source: *; [ ] = another dose, or the depositor's remark. Compounds with a hit are over-represented: about 10% of the library has one in this group of screens. Unless noted, calls follow the shape of the dose curve; as a rule, active = well fitted inhibition curve with a large enough effect; inconclusive = small, poorly fitted or top-dose-only effect; inactive = no such curve, though single readings can be large or run the other way.

CC(C)(C)NC(=O)C1CC(=O)N(CCc2ccc(F)cc2)C1 (stereo not drawn) was read as Six1-Eya2 inh -8.7, CtBP-E1A inh -2.1, HP1b chromo inh 41.1%, G9a block 21.4%, JMJD2A Tudor -9.7% and BAZ2B inh 13.0%.
CN1CCN(c2cc(=O)n(C3CCCCC3)c(=O)[nH]2)CC1 was read as Six1-Eya2 inh 0.7, CtBP-E1A inh -11.5, HP1b chromo inh 26.9%, G9a block 35.5µM*, JMJD2A Tudor -15.5% and BAZ2B inh 7.5%.
For Clc1ccc(C(c2nnnn2C2CCCC2)N2CCN(Cc3ccncc3)CC2)cc1 (stereo not drawn) the results were Six1-Eya2 inh 6.0, CtBP-E1A inh -11.5, HP1b chromo inh 44.4%, G9a block 3.0%[59 µM], JMJD2A Tudor 16.4%[11.4 µM] and BAZ2B inh inconclusive.
`O=C(c1ccccc1)N1CCCCC1CCN1CCCCC1` (stereo not drawn) gave HP1b chromo inh 35.2%, G9a block -19.8%[59 µM], JMJD2A Tudor -9.7% and BAZ2B inh -2.0%.
CNc1ccc(S(=O)(=O)NCC(=O)NCCCc2ccccc2)cc1[N+](=O)[O-] was read as Six1-Eya2 inh 0.0, CtBP-E1A inh -5.2, HP1b chromo inh 1.0%, G9a block 39.8µM*, JMJD2A Tudor inconclusive and BAZ2B inh 50.1µM*.
Screening OC(COc1ccc(Cl)cc1Cl)Cn1ccnc1 (stereo not drawn) returned Six1-Eya2 inh 1.3, CtBP-E1A inh 5.9, HP1b chromo inh 16.0%, G9a block -1.7%, JMJD2A Tudor -9.2% and BAZ2B inh -19.7%.
For Cc1cc2c(cc(C(=O)OCC(=O)NC3CCCCC3)n2C)o1 the results were Six1-Eya2 inh 18.2, CtBP-E1A inh -6.0, HP1b chromo inh -28.9%[57 µM] and JMJD2A Tudor 22.4µM*.
Cc1cc(=O)n2[nH]c(-c3ccsc3-n3c(C)ccc3C)cc2n1 was read as Six1-Eya2 inh -22.1, CtBP-E1A inh -16.7, HP1b chromo inh 9.3%, JMJD2A Tudor -8.1%[11.4 µM] and BAZ2B inh 44.7µM*.
`COC(=O)c1cc2sc(Cl)cc2n1Cc1cc(C)ccc1C` gave HP1b chromo inh 114.7%, G9a block 74.0%[59 µM], JMJD2A Tudor 79.3% and BAZ2B inh 66.4%.
`CCN(CC)P(=O)(Nc1cccc(C(F)(F)F)c1)c1ccc(N(C)C)cc1NC(=O)c1ccco1` (stereo not drawn) gave Six1-Eya2 inh inconclusive, CtBP-E1A inh inconclusive, HP1b chromo inh 5.6%, G9a block 31.6µM*, JMJD2A Tudor inconclusive and BAZ2B inh inconclusive.
Screening COc1ccc(C(=O)/C(C#N)=N/Nc2ccc([N+](=O)[O-])cc2)cc1 returned Six1-Eya2 inh -6.5, HP1b chromo inh inconclusive, G9a block 2µM*, JMJD2A Tudor 7.94µM* and BAZ2B inh 7.08µM*.
For CC1CCN(c2oc(-c3ccc(COc4ccc(Cl)cc4)o3)nc2C#N)CC1 the results were HP1b chromo inh 16.5%, G9a block inconclusive, JMJD2A Tudor inconclusive and BAZ2B inh inconclusive.
Screening O=C(COC(=O)c1ccc(NS(=O)(=O)c2cccs2)cc1)NCC1CCCO1 (stereo not drawn) returned Six1-Eya2 inh -3.2, CtBP-E1A inh -2.7, HP1b chromo inh 32.2%, G9a block 1.6%, JMJD2A Tudor -9.6% and BAZ2B inh 0.9%.
`CC(=O)c1cc(Cl)ccc1OCC(=O)Nc1cccc(S(=O)(=O)N2CCCC2)c1` gave Six1-Eya2 inh -4.3, CtBP-E1A inh 1.0, HP1b chromo inh 31.6%, G9a block 7.08µM*, JMJD2A Tudor 1.3% and BAZ2B inh 21.1%.
For O=C(O)Cc1sc(Nc2ccc(F)cc2)nc1-c1cccs1 the results were Six1-Eya2 inh 0.5, CtBP-E1A inh 4.3, HP1b chromo inh inconclusive, G9a block 8.91µM*, JMJD2A Tudor inconclusive and BAZ2B inh inconclusive.
CC(C)c1ccc(NC(=O)c2ccc(Br)o2)cc1 was read as Six1-Eya2 inh 2.0, CtBP-E1A inh 4.9, HP1b chromo inh 2.1%, G9a block -16.7%[59 µM], JMJD2A Tudor -0.8%[11.4 µM] and BAZ2B inh 6.3%.
O=C1C=C(O)c2cccc(O)c2C1=O was read as Six1-Eya2 inh -8.3, CtBP-E1A inh -8.4, HP1b chromo inh 11.8%, G9a block -139.2%[59 µM], JMJD2A Tudor inconclusive and BAZ2B inh inconclusive.
`COc1ccc(CCNC(=O)CCS(=O)(=O)c2cc(Br)cc3c2N(C(C)=O)CC3)cc1OC` gave HP1b chromo inh 8.1%, G9a block 13.0%[59 µM], JMJD2A Tudor -12.3% and BAZ2B inh 1.0%.
`Cc1cc(/C=C2\C(=N)N3N=C(S(C)(=O)=O)SC3=NC2=O)c(C)n1Cc1ccccc1` gave Six1-Eya2 inh 1.5, CtBP-E1A inh 4.0, HP1b chromo inh -18.9%, G9a block 44.7µM*, JMJD2A Tudor inconclusive and BAZ2B inh -36.7%.
Screening Cn1cnnc1SC/C(O)=C(\C#N)c1nc2ccccc2[nH]1 returned Six1-Eya2 inh -8.4, CtBP-E1A inh -2.5, HP1b chromo inh 12.1%, G9a block inconclusive, JMJD2A Tudor 25.1µM* and BAZ2B inh 50.1µM*.
Screening COc1cccc(-c2noc(COc3cccc(C)c3C)n2)c1 returned HP1b chromo inh 306.3%, G9a block 96.9%[59 µM], JMJD2A Tudor 286.5% and BAZ2B inh 180.4%.
For COc1cccc(N2C(=O)C(c3ccccc3)=C(c3nc4ccccc4s3)C2NC(C)=O)c1 (stereo not drawn) the results were Six1-Eya2 inh -10.6, CtBP-E1A inh -15.9, HP1b chromo inh 0.5%, G9a block 7.9%[12.7 µM], JMJD2A Tudor -30.6% and BAZ2B inh -36.5%.
For O=C(c1cccs1)N1CCN(CCCc2ccccc2)CC1 the results were Six1-Eya2 inh -0.6, CtBP-E1A inh -4.0, HP1b chromo inh 44.7µM*, G9a block 31.6µM*, JMJD2A Tudor 3.16µM* and BAZ2B inh 79.4µM*.
